Bioassay records deposited in PubChem by National Center for Advancing Translational Sciences (NCATS).
D2 ag-1: agonists of human D2 dopamine receptor. HEK293 T-REx D2 cells, calcium flux agonist mode. P14416. activation, % at 2 µM. AID 485358. hit rate 0.53% among 340,000;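 active = activation over 3 SD above normal in the single-dose calcium agonist read, cut at about 30% in these data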
Target sequence (P14416 whole entry, looked up): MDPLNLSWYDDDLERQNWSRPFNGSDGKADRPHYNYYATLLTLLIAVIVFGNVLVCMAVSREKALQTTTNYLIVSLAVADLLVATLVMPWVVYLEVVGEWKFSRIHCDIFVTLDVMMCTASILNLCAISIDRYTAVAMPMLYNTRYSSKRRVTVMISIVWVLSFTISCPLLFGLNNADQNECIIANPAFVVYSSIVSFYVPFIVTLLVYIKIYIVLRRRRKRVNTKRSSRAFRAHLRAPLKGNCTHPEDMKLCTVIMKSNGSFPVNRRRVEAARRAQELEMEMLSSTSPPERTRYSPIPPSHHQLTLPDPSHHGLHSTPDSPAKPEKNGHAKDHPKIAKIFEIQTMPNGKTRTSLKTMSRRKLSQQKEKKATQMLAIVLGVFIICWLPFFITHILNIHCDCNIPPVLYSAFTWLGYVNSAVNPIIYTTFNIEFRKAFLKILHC
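Calcium-flux readout, 1 cycle/sec over 180 s following compound pin transfer, in inducible HEK293 Trex D2 cells (force-coupled); dopamine controls included. Positive calcium responses during this window marked compounds as potential agonists.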
D2 PAM-1: positive allosteric modulators of human D2 dopamine receptor; P14416; DiscoveRx D2 beta-arrestin cells, luminescence, 90 min; 100% = 57 uM dopamine signal; potentiation, % (no concentration beside the values); hit rate 0.23% among 360,000; in the data active = potentiation above about 50%; inconclusive = mostly about 30% to 49%
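PathHunter D2 cells, attached overnight at 37 deg C, received compound in DMSO plus dopamine at EC20 (50 nM final) for 90 min at 37 deg C. Beta-arrestin recruitment was read as luminescence after 1 h with detection reagent at ambient temperature.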
D2 ag-2: agonists of human D2 dopamine receptor (beta-arrestin); DiscoveRx PathHunter D2 beta-arrestin, luminescence, 90 min; 100% = 57 uM dopamine signal; AID 624465; hit rate 0.084% among 360,000; activation, % (test concentration not listed); in the data active = activation above about 40%; inconclusive = between about 15% and that limit
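Agonist mode: compounds alone added to overnight-plated D2 PathHunter cells for 90 min at 37 C, with 57 uM final dopamine (EC100) defining full response. Beta-arrestin recruitment detected by chemiluminescent reagent, read after 1 h at ambient temperature.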
D2 PAM-2: positively modulates the human D2 dopamine receptor allosterically; P14416; HEK293 T-REx D2, calcium flux, EC20 dopamine potentiation; potentiation, % at 10 µM; hit rate 0.34% among 340,000;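 active = potentiation over 3 SD above the plate norm, cut at about 30% in these data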
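Potentiation of an EC20 dopamine calcium response is measured in a force-coupled, tetracycline-inducible Hek293 Trex D2 line. Compound-only kinetic reads over 180 s flag agonists before dopamine addition.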
D2 antagonist: antagonists of human D2 dopamine receptor; hit rate 2% among 340,000; AID 485344; P14416; HEK293 TREx D2 cells, calcium flux, dopamine EC80; inhibition, % at 10 µM; in the data active = inhibition above about 30%; inactive = below that, where a call was filed
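Tetracycline-induced HEK293 TREx cells expressing D2 receptor forced-coupled to calcium signalling, loaded with no-wash calcium dye. Compounds added and calcium flux read 180 s, then dopamine added at EC80 and read a further 180 s.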
D3 ag: D3 receptor agonism confirmed, beta-arrestin readout; shares compounds with D2 ag-1; DiscoveRx D3 beta-arrestin cells, luminescence, 90 min; Potency, µM (series often up to 76.9 µM), hits mostly activators; hit rate 4% among 2,300; AID 720506; note: nearly all actives have a fitted effect of over 70% in size
D2 ag-3: counter-screen for D3 agonists: human D2 dopamine receptor agonism | shares compounds with D2 ag-1 | DiscoveRx PathHunter D2 beta-arrestin, luminescence, 90 min; response scale: percent relative to full dopamine signal | Potency, µM (highest dose often 76.9 µM), hits mostly activators | hit rate 5.9% among 2,300 | AID 720507; note: nearly all actives have a fitted effect of over 70% in size
Large screens that a line does not name were inactive (follow-up assays come after a bar, where shown). Rows were chosen to be rich in hits. Some 2.4% of all compounds tested hit in one or more screens of this group. Unless noted, calls come from the whole dose curve; as a rule, active = well fitted activation curve with a large enough effect; inconclusive = small, poorly fitted or top-dose-only effect; inactive = flat fitted curve, though single readings scatter.

COc1ccccc1C1=NC(c2ccccc2)CN1c1ccccc1 (configuration not stated)	none
O=C(NCC1CCCO1)c1cccc(Br)c1 (configuration not stated)	none
C/C=C(\C)CN1CCN(c2ccccc2F)CC1	D2 ag-1 38, D2 antagonist 65 | D3 ag inactive | D2 ag-3 inactive
COc1cccc(OC)c1OCCCCn1cnc2ccccc2c1=O	none
COc1ccc(-c2cc(C(=O)Nc3cc(C)on3)no2)cc1	none
CCOc1ccc(S(=O)(=O)NCCC2=CCCCC2)c2ccccc12	none | D3 ag inactive | D2 ag-3 inactive
Cc1ccc(S(=O)(=O)NCCCNS(C)(=O)=O)cc1	none
Cn1c(=O)cc(SCC(=O)NCCCN2CCN(c3ccccc3F)CC2)c2ccccc21	D2 ag-1 75.5, D2 ag-2 inconclusive, D2 antagonist 91.6 | D3 ag inactive | D2 ag-3 inconclusive
CCN1CCN(CC(=O)Nc2ccc(Cl)c(S(=O)(=O)N(C)C)c2)CC1	none
COC(=O)[C@@H](N)Cc1ccc(O)c(O)c1	D2 ag-1 74, D2 antagonist 81 | D3 ag inconclusive | D2 ag-3 inactive
CCC(C)N(CCNC(=O)c1ccc2c(c1)NC(=O)c1ccccc1S2)C1CCCCC1 (configuration not stated)	none (no result: D2 ag-1, D2 antagonist) | D3 ag inactive | D2 ag-3 inactive
CC(=O)Nc1ccc(S(=O)(=O)NCCC(=O)NCCOc2ccccc2)cc1	none | D3 ag inactive | D2 ag-3 inactive
COc1ccc(N2CC(O)=C(c3nc(-c4ccccc4)cs3)C2=N)cc1	none
Cc1cc(=O)oc(C)c1C(=O)NCCCN1CCN(c2ccccc2F)CC1	D2 ag-1 58.4, D2 antagonist 46.8 | D3 ag inconclusive | D2 ag-3 inactive
CCn1c(=O)cc(SCC(=O)NCCN2CCN(Cc3ccccc3)CC2)c2ccccc21	D2 ag-1 44.4 | D3 ag inactive | D2 ag-3 inactive
COc1ccc(/C=C/C(=O)NC(=S)NN2CCCCC2c2cccnc2)cc1OC (configuration not stated)	D2 ag-1 49.0 | D3 ag inactive | D2 ag-3 inactive
Cc1c(C(=O)Cc2ccccc2)n(C)c2ccccc12	none
CCc1ccc(CN2CCN(c3ncccn3)CC2)cc1	D2 ag-1 77, D2 PAM-1 inconclusive, D2 ag-2 75, D2 antagonist 95 | D3 ag inconclusive | D2 ag-3 0.56µM
Cc1ccccc1NC(=O)Cc1nnc(NC(=O)Nc2ccccc2F)s1	none
Cc1ccc(S(=O)(=O)N2CCN(C(=O)COC(=O)c3ccc([N+](=O)[O-])o3)CC2)c(C)c1	none | D3 ag inactive | D2 ag-3 inactive
c1ccc(CN2CCN(c3ncnc4nc[nH]c34)CC2)cc1	D2 ag-1 81, D2 antagonist 68 | D3 ag inactive | D2 ag-3 inconclusive
Clc1ccc(-n2ncc3c(NCc4ccco4)ncnc32)cc1	none | D3 ag inactive | D2 ag-3 inactive
COc1cccc(S(=O)(=O)NCc2ccc(C(=O)N3CCN(c4ccccc4)CC3)cc2)c1	D2 ag-1 59, D2 ag-2 inconclusive, D2 antagonist 56 | D3 ag inactive | D2 ag-3 inconclusive
O=C(CSc1nncs1)NNC(=O)c1ccco1	none | D3 ag inactive | D2 ag-3 inactive
Cc1cccc(C(=O)NNC(=S)NC(=O)c2cccs2)c1	none | D3 ag inactive | D2 ag-3 inactive
Cc1ccc(-c2[nH]ncc2CN2CCN(C(=O)c3cccs3)CC2)cc1C	D2 ag-1 76.6, D2 antagonist 66.5 | D3 ag inconclusive | D2 ag-3 inactive
O=C(CCN1CCN(c2ccccc2)CC1)N/N=C/c1ccccc1O	D2 ag-1 79, D2 antagonist 91 | D3 ag inactive | D2 ag-3 inconclusive
COc1ccc(C2=CC(=O)C[C@H](c3ccc(OC)c(OC)c3)C2)cn1	none | D3 ag inactive | D2 ag-3 inactive
CCCCn1c(SCC(=O)c2cc(OC)ccc2OC)nc2cc(S(N)(=O)=O)ccc21	none
S=C(NCc1ccccn1)Nc1ccccc1	none | D3 ag inactive | D2 ag-3 inactive
OC(CN1CCNCC1)Cn1ccc2ccccc21 (configuration not stated)	none (no result: D2 PAM-1, D2 ag-2)
Cn1c(C(=O)NCCCN2CCN(c3ccccc3F)CC2)cc2c(=O)n(C)c3ccccc3c21	D2 ag-1 73.4, D2 ag-2 inconclusive, D2 antagonist 97.8 | D3 ag inactive | D2 ag-3 inconclusive
O=C(Nc1cccc(-n2cnnn2)c1)C1CCCN(Cc2cccc(C(F)(F)F)c2)C1 (configuration not stated)	none
CCOC(=O)C1CCCN(C2CCN(Cc3nc(Cc4ccccc4)no3)CC2)C1 (configuration not stated)	D2 antagonist 34 | D3 ag inactive | D2 ag-3 inactive
O=C(c1ccc(Cl)cc1)N1CCN(CCOc2ccccc2)CC1	D2 ag-1 74.3, D2 ag-2 inconclusive, D2 antagonist 76.4 | D3 ag 0.1µM | D2 ag-3 25.1µM
CN(C)S(=O)(=O)c1cc(NC(=O)CN2CCN(c3ccccc3F)CC2)ccc1Cl	D2 ag-1 54.0, D2 ag-2 inconclusive, D2 antagonist 53.2 | D3 ag inconclusive | D2 ag-3 inconclusive
COC(=O)CSc1nnc(-c2c[nH]c3ccccc23)o1	none
O=C(NCC(c1ccc2c(c1)OCO2)N1CCN(c2ccccc2)CC1)C(=O)Nc1cccc(F)c1 (configuration not stated)	none (no result: D2 PAM-1, D2 ag-2, D2 antagonist)
COc1cccc(N2CCN(c3ccc4nnc(CCC(=O)N5CCC(C)CC5)n4n3)CC2)c1	none
COc1ccccc1NC(=O)C(C)NS(=O)(=O)c1ccc(Cl)cc1 (configuration not stated)	none
Cc1ccc(Cn2c(=O)c3ccccc3n3c(CCC(=O)NCCN4CCOCC4)nnc23)cc1	D2 ag-1 63 | D3 ag inactive | D2 ag-3 inactive
O=C(Nc1ccc(Cl)cc1C(=O)N1CCCC1)c1cccc([N+](=O)[O-])c1	none
